Results as given in ChEMBL document CHEMBL3988442, “University of Dundee, Small-Polar-MMV Screening Library” (2021).

Columns and labels:
[1] = target: T1, Aspartate--tRNA(Asp/Asn) ligase (Mycobacterium tuberculosis (strain ATCC 25618 / H37Rv)) (UniProt P9WFW3); assay: Assay for Asp RNA synthetase-1 from Mycobacterium tuberculosis; format: functional; set-up: scale not given: direction of the effect not stated beside the values; details: 30 µM; further: in the data most compounds retested in dose-response had high values
T1 sequence (whole entry): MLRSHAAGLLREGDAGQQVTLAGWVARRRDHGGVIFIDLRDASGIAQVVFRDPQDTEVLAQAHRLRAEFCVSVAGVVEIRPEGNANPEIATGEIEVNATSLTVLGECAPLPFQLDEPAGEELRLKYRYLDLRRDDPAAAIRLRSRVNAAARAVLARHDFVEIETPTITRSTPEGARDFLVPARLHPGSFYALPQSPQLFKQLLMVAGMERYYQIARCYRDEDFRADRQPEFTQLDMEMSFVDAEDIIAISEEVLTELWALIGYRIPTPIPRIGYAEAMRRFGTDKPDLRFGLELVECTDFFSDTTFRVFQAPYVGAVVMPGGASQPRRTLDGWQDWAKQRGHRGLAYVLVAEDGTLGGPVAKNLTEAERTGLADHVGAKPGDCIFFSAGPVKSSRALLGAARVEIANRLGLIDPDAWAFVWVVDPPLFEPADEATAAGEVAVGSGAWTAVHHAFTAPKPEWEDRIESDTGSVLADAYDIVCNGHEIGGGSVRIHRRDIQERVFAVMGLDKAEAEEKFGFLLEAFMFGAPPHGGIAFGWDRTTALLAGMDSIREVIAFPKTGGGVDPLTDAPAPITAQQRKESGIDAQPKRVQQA

[2] = target: Shiga toxin 2 (Escherichia coli O157:H7) (UniProt P09385+P09386); assay: E. coli 0.157:H7 Shiga Toxin SOP - stx2 screening assay; format: functional; set-up: scale not given: direction of the effect not stated beside the values; details: 30 µM

SMILES | Percent Effect [1] | Percent Effect [2]
Cc1noc(C2CCC3(CCN(C(=O)c4c(C)noc4C)CC3)O2)n1 (configuration not stated) | -3.06% | 16.1%
O=C(C1CCC1)N1CCCC1c1nnc2n1CCCCC2 (configuration not stated) | -0.296% | -16%
c1cnn(CC2CN(Cc3nc(-c4ccsc4)no3)CCO2)c1 (configuration not stated) | -2.68% | 35%
O=C(CSCC1CC1)N1CCCC(c2nccn2Cc2ccncc2)C1 (configuration not stated) | -7.86% | 6.34%
COc1ccccc1[C@@H]1CN(Cc2cc(C(C)(C)C)[nH]n2)C[C@H]1C(=O)O | 1.28% | -6.54%
Cc1cnc(N2CCn3cc(CNC(=O)CC4CC4)nc3C2)nc1 | 2.93% | -22.4%
COc1ccc(OCC(=O)NC(C)c2ccccc2)c(C(=O)O)c1 (configuration not stated) | -1.11% | -9.07%
COCCN1C(=O)CCC12CCN(C(=O)NC(C)C)CC2 | -3.16% | 6%
O=C(NCc1ccccn1)[C@H]1COC[C@H]2CN(Cc3ccoc3)C[C@H]21 | -0.779% | -0.902%
CSCC[C@H](NC(=O)Cn1ccc2c(Cl)cccc21)C(=O)O | -3.22% | -22%
O=C(C(CNCc1ccsc1)c1ccccc1)N1CCOCC1 (configuration not stated) | 4.13% | -22.6%
CNC(=O)C1Cn2ccnc2C2(CCN(Cc3cccc(C)n3)CC2)O1 (configuration not stated) | 1.82% | 0.0939%
Cc1ccn(-c2cccc(C(=O)N3CCCC(n4ccnc4C)C3)c2)n1 (configuration not stated) | -0.301% | -7.17%
CCc1nc(CN(C(C)=O)C2CCN(CCc3cnn(C)c3)C2)no1 (configuration not stated) | -5.05% | -15.6%
COCCN(Cc1ccc(F)cc1Cl)C(=O)c1cccc[n+]1[O-] | -4.34% | 0.846%
CC(C)CCc1noc(CN2CCCN(C(=O)c3ccco3)CC2)n1 | -1.32% | -9.12%
O=C(N[C@@H]1CN(Cc2cccs2)[C@@H]2CCCO[C@@H]21)C1CC1 | 4.13% | -24%
COC(=O)c1ccccc1NC(=O)c1nc2ccccc2n(C)c1=O | 2.38% | -9.47%
Clc1ccccc1-c1nc(CNC2CCc3ncnn3C2)cs1 (configuration not stated) | -0.745% | -6.39%
O=C(NCC1CC1)C1CN(C(=O)c2cccc(Cl)c2)CC12CCOCC2 (configuration not stated) | 11.9% | -14.2%
O=C(c1ccccn1)N1CCc2c(nc(N3CCCC3)[nH]c2=O)C1 | -2.28% | -39.9%
Cc1cc(C)n(CC2CCCCN2Cc2cscn2)n1 (configuration not stated) | -3.34% | 25.2%
CC(C)c1cc(N2CCC(N)CC2)n2nccc2n1 | -0.232% | 19.8%

SMILES | Percent Effect [1] | Percent Effect [2]
CCc1nc(C)c([C@H]2CN(C)C[C@@H]2C(=O)NCCc2cnccn2)[nH]1 | -1.15% | -9.87%
O=C(CCNC(=O)c1ccccc1)Nc1ccncc1 | -1.89% | -111%
CN(C)c1cc(CNC(=O)Nc2ccc(F)cc2)ccn1 | 3.3% | -156%
CCn1ccnc1CN1CCCC(CO)(Cc2cccc(Cl)c2)C1 (configuration not stated) | 10% | 15.9%
COc1c(CNCC(O)c2cccc(F)c2)c(C(C)C)nn1C (configuration not stated) | 7.7% | 15.6%
OCCn1cc(CN2CCN(CCOCC(F)(F)F)CC2)cn1 | -3.85% | 27.3%
COCc1nc(N(C)C)ncc1C(=O)NC(C)C | -0.697% | -16.3%
CN1CCC(C(=O)NCc2nncn2-c2ccccc2)CC1=O (configuration not stated) | -4.57% | 18.1%
CCN(CC)C1CCN(C(=O)NCc2nncn2CC)CC1 | -0.573% | -26%
COc1ccccc1CC(=O)NS(=O)(=O)c1cncc(Br)c1 | -6.19% | 10.1%
CC(=O)c1sc(Nc2ccc(Cl)cn2)nc1C | 6.71% | -4.07%
Cc1ccc(N2CCC3(CCCN(C(=O)c4cccnc4)C3)C2)nn1 (configuration not stated) | 8.13% | -11%
c1cnn(CC2CN(Cc3noc(C4CC4)n3)CCO2)c1 (configuration not stated) | 0.485% | 5.97%
CN(C)C(=O)[C@@H]1C[C@@H]2CCN(Cc3ccc4c(c3)OCO4)C[C@@H]2O1 | -0.869% | 3.86%
N#Cc1ccccc1OCCN1CCC(N2CCNC2=O)CC1 | -0.816% | -50.9%
Cc1ccc(CCNC(=O)N2CCCC(Cc3nccn3C)C2)cn1 (configuration not stated) | -1.82% | -13.3%
COc1ccc(CCN2CCc3c(nc(C4CC4)n3C)C2)cc1 | 4.19% | -51.7%
CC(C(=O)N1CCN(c2ccccc2Cl)CC1)n1cncn1 (configuration not stated) | -1.38% | -19.8%
CC(=O)NCCC1CCCCN1S(=O)(=O)c1cccc(C#N)c1 (configuration not stated) | -1.28% | -30%
COc1ccc(CN2CCC[C@@H]3CN(C(=O)c4ccco4)C[C@@H]32)cc1 | 5.87% | 0.332%
O=C1CO[C@@H]2CN(Cc3cccs3)C[C@H]2N1CC1CC1 | 12.1% | -3.56%
O=C(CCN1CCOC(Cn2cccn2)C1)NC1CCCC1 (configuration not stated) | -1.67% | -51.9%
NC(=O)C1CCCN(Cc2c(-c3ccco3)[nH]c3ncccc23)C1 (configuration not stated) | 10.6% | 3.34%
